# Test results: PubChem BioAssay (NCATS)
# “And” between values parts separate entries of the source, which are not always exact repeats. Equal values may be shown once. Records with an inconclusive call do not appear. A number with no mark means an inactive call. The source made the active and inactive calls. The call rests on the fitted dose curve; in most records, active means well fitted inhibition curve with a large enough effect; inconclusive means small, poorly fitted or top-dose-only effect; inactive means flat fitted curve, though single readings scatter.
# Assays:
# CRL-7250 = normal cell line; experiment: Cytotoxic Profiling of Annotated Libraries Using Quantitative High-Throughput Screening (AID 1296008); settings: Five cell lines viability, CellTiter-Glo ATP luminescence, 48-72 h; max response: hits give low values; on max response: on the % scale 0 is the no-effect control and ±100 the full control effect
# In short: (§1)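 Cells exposed to compounds for 48 or 72 hr at 37 degrees Celsius. Viability read as ATP-coupled luminescence with CellTiter-Glo after 10 min at room temperature.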
# HEK293 = experiment: as above; settings: Five cell lines viability, CellTiter-Glo ATP luminescence, 48-72 h; max response: hits give low values
# In short: as §1
# KB-3-1 = experiment: as above; settings: Five cell lines viability, CellTiter-Glo ATP luminescence, 48-72 h; max response: hits give low values
# In short: as §1
# NIH3T3 = experiment: as above; settings: Five cell lines viability, CellTiter-Glo ATP luminescence, 48-72 h; max response: hits give low values
# In short: as §1
# HACAT [1] = experiment: qHTS assay to identify novel small-molecules to repurpose for Merkel cell carcinoma treatment (AID 1296009); settings: MCC and control cell lines, CellTiter-Glo viability, 72 h; at 44.8 µM (top of the series) unless noted
# In short: (§2)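 Dose-response viability screen; 72 hr exposure at 37 degree celsius; CellTiter-Glo added, 10 min room temperature, luminescence read; RLUs scaled between no-cell and DMSO wells.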
# MCC-13 = experiment: as above; settings: MCC and control cell lines, CellTiter-Glo viability, 72 h; series mostly up to 46 µM
# In short: as §2
# MCC-26 = experiment: as above; settings: MCC and control cell lines, CellTiter-Glo viability, 72 h; series mostly up to 46 µM
# In short: as §2
# MKL-2 = experiment: as above; settings: MCC and control cell lines, CellTiter-Glo viability, 72 h; series mostly up to 46 µM
# In short: as §2
# UISO = experiment: as above; settings: MCC and control cell lines, CellTiter-Glo viability, 72 h; series mostly up to 46 µM
# In short: as §2
# HaCat [2] = experiment: Cytotoxic Profiling of Annotated Libraries Using Quantitative High-Throughput Screening (AID 1296008); settings: Five cell lines viability, CellTiter-Glo ATP luminescence, 48-72 h; max response: hits give low values; on max response: on the % scale 0 is the no-effect control and ±100 the full control effect
# In short: as §1
# MKL-1 = experiment: qHTS assay to identify novel small-molecules to repurpose for Merkel cell carcinoma treatment (AID 1296009); settings: MCC and control cell lines, CellTiter-Glo viability, 72 h; series mostly up to 46 µM
# In short: as §2
# PC49 = experiment: qHTS profiling for inhibitors of Plasmodium falciparum proliferation (AID 504749); settings: P. falciparum in erythrocytes, SYBR Green DNA, 72 h; series mostly up to 28.7 µM
# In short: (§3)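 Each compound contacts P. falciparum-infected red blood cells for 72 h at 37 C; lysis buffer (Tris, EDTA, saponin, Triton X, SYBR Green I) is added and fluorescence measured next morning; values normalized to controls.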
# W2 = experiment: as above; settings: P. falciparum in erythrocytes, SYBR Green DNA, 72 h; series mostly up to 28.7 µM
# In short: as §3
# Further: nearly all actives have a fitted effect of over 60% in size.
# Potency means the concentration at half of the fitted maximal effect.
structure (smiles),measurement,setting,value
CCOc1ccc(Cc2cc([C@@H]3O[C@H](CO)[C@@H](O)[C@H](O)[C@@H]3O)ccc2Cl)cc1,max response,CRL-7250,-1.42%
same,max response,HEK293,1.73%
same,max response,KB-3-1,6.49%
same,max response,NIH3T3,1.42%
same,outcome,HACAT [1],inactive
same,Potency,MCC-13,inactive
same,Potency,MCC-26,inactive
same,Potency,MKL-2,inactive
same,Potency,UISO,inactive
Cn1cc(-c2ccc3nnc(C(F)(F)c4ccc5ncccc5c4)n3n2)cn1,max response,CRL-7250,-14.4%
same,max response,HEK293,-1.08%
same,max response,HaCat [2],-1.46%
same,max response,KB-3-1,5.05% and 7.07%
same,max response,NIH3T3,-35.7%
same,Potency,MCC-13,inactive
same,Potency,MCC-26,inactive
same,Potency,MKL-1,inactive
same,Potency,MKL-2,inactive
same,Potency,UISO,inactive
CCOc1ccn(-c2ccc(F)cc2)c(=O)c1C(=O)Nc1ccc(Oc2ccnc(N)c2Cl)c(F)c1,max response,CRL-7250,-27.8%
same,Potency,HEK293,26.4 µM (active)
same,Potency,HaCat [2],23.5 µM (active)
same,Potency,KB-3-1,13.2 µM (active)
same,Potency,MCC-13,inactive
same,Potency,MCC-26,inactive
same,Potency,MKL-1,inactive
same,Potency,MKL-2,inactive
COc1ccccc1-c1cccc(-c2c(O)c3cc(C#N)c(Cl)cc3[nH]c2=O)c1,Potency,CRL-7250,8.55 µM (active)
same,Potency,HEK293,3.4 µM (active)
same,Potency,HaCat [2],19.1 µM (active)
same,max response,KB-3-1,-25.1%
same,Potency,NIH3T3,21.5 µM (active)
same,Potency,MCC-13,inactive
same,Potency,MCC-26,inactive
same,Potency,MKL-1,inactive
same,Potency,MKL-2,inactive
same,Potency,UISO,inactive
CS(=O)(=O)c1ccc(C(=O)Nc2ccc(Cl)c(-c3ccccn3)c2)c(Cl)c1,max response,CRL-7250,-4.31% and 3.97%
same,max response,HEK293,-6.21%
same,max response,KB-3-1,9.49% and -9.43%
same,max response,NIH3T3,-17.3% and -11.2%
same,Potency,MCC-13,inactive
same,Potency,MCC-26,inactive
same,Potency,MKL-1,inactive
same,Potency,MKL-2,inactive
same,Potency,UISO,inactive
O=C1[C@H](Cc2ccc(O)cc2)N2C(=O)CCN(C(=O)NCc3ccccc3)[C@H]2CN1Cc1cccc2ccccc12,max response,CRL-7250,-59.7%
same,Potency,HEK293,2.09 µM (active)
same,Potency,HaCat [2],2.96 µM (active)
same,Potency,KB-3-1,16.6 µM (active)
same,Potency,MCC-26,inactive
same,Potency,MKL-1,14.8 µM (active)
same,Potency,UISO,4.69 µM (active)
C#Cc1cccc(Nc2ncnc3cc(OCCOC)c(OCCOC)cc23)c1,Potency,PC49,inactive
same,Potency,W2,4.26 µM (active)
same,Potency,CRL-7250,18.7 µM (active) and 8.41 µM (active)
same,Potency,HEK293,16.6 µM (active)
same,Potency,HaCat [2],5.9 µM (active) and 944 nM (active) and 651 nM (active)
same,max response,KB-3-1,-10.3% and -1.91%
same,Potency,MCC-13,inactive
same,Potency,MCC-26,inactive
same,Potency,MKL-1,inactive
same,Potency,MKL-2,inactive
CCC(=O)N[C@H]1CC[C@H](C(=O)N(C)c2ccc(-c3nc4ccccc4o3)cc2)C1,max response,CRL-7250,-6.63%
same,Potency,HEK293,20.9 µM (active)
same,max response,KB-3-1,-16.3%
same,max response,NIH3T3,-2.14%
same,outcome,HACAT [1],inactive
same,Potency,MCC-13,inactive
same,Potency,MCC-26,inactive
same,Potency,MKL-1,inactive
COc1ccccc1[C@H](c1cccc2ccccc12)[C@@](C)(C#N)C(=O)N1CCC(c2cccc(C(F)(F)F)c2)CC1,Potency,CRL-7250,26.4 µM (active)
same,Potency,HEK293,13.2 µM (active)
same,max response,HaCat [2],-11.9%
same,Potency,MCC-13,inactive
same,Potency,MCC-26,inactive
